# Data taken from PubChem BioAssay.
# Active and inactive are the calls of the source.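 How the source made its calls, unless noted: active means inhibition at or above 50% at 10 µM; inactive means inhibition below 50%.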
# Tests used:
# [1] = inhibitors of TNFa-induced NFkB p65 translocation, primary screen, imaging, HUVEC, MLSMR starter and 10KST1 sets (AID 438;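 active means inhibition above 20% together with a positive visual image hit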;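 further: compound added about 3h40 before a 20 min TNFalpha stimulation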;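 on inhibition: signal is the nuclear over cytoplasmic p65 intensity ratio per well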); settings: HUVEC TNFa-induced p65 nuclear translocation; cell count: measured here: nuclei count (cytotoxicity indicator), at 2.08 µM; inhibition: at 2 µM, stronger effect = higher value, 0% TNFa-plus-vehicle, 100% no-TNFa wells
# [2] = reduction of polyQ htt aggregates in cells – imaging, exon1htt(103Q)mCFP cells, high-content imaging, primary screen (AID 483;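 active means visual image review flags a hit and inhibition of aggregation exceeds 20%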;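 further: compound exposure lasted 3 days before fixation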;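 on nuclei count: percent of the per-plate median nuclei count of sample wells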); settings: exon1htt(103Q)mCFP cell line, aggregate imaging, at 2 µM; inhibition of aggregation: stronger effect = higher value; nuclei count: measured here: cell count, toxicity
# [3] = endothelial E-selectin expression blockers – imaging, HUVEC, immunofluorescence, MLSMR starter and 10KST1 sets, primary screen (AID 487;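 active means visually confirmed hit in the image check and inhibition above 20%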;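 on inhibition: signal is fraction of cell area covered by stained E-selectin grains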;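 on nuclei count: 100% = median nuclei count of all wells on the same plate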); settings: HUVEC TNFalpha-induced E-selectin immunofluorescence imaging, at 2 µM; inhibition: stronger effect = higher value; nuclei count: measured here: cell number, toxicity
# [4] = biological target: Voltage-gated potassium channel subunit beta-2 (Rattus norvegicus) (UniProt P62483); assay: inhibitors of rat Kvbeta2 reductase activity – biochemical, NADPH fluorescence, primary screen (AID 622;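 active means fluorescence slope higher than the sample average by over 3 SD, cut at about -0.22 in these data, passing the limit was not always enough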;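 further: slope of raw intensity against log time taken from 70 to 1610 s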); settings: recombinant KvBeta, 4-cyanobenzaldehyde reduction, at 10 µM, stronger effect = higher value
# [5] = biological target: Voltage-gated potassium channel subunit beta-2 (Rattus norvegicus) (UniProt P62483); assay: enhancers of rat Kvbeta2 NADPH turnover – biochemical, NADPH fluorescence, primary screen (AID 623;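 active means NADPH fluorescence slope more negative than the mean of all samples by about 3 SD, 99.7% confidence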;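 further: fluorescence intensity change per second fitted from 20 to 320 s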); settings: Recombinant KvBeta, NADPH fluorescence decrease slope, 10 min; at 10 µM; stronger effect = lower value
# [6] = biological target: Alpha-2C adrenergic receptor (Homo sapiens) (UniProt P18825); assay: compounds altering alpha2C-coupled GIRK flux – cell-based, HEK293 alpha2C/GIRK1/2, thallium flux, primary screen (AID 624;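 active means fluorescence slope after compound addition differing from the mean of all screened samples at 99.7% confidence, in either direction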;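 further: slope of fluorescence ratio to pre-addition baseline per second over 15 to 24 s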); settings: thallium flux BTC fluorescence, at 10 µM, actives lie on both sides
# [7] = blockers of RIG-like receptor reporter activation – cell-based, Sendai virus stimulus, luciferase, 10K MLSCN set, TLR/RLR signaling modifier project, primary screen (AID 602276); settings: HEK293 RL24 IRF3 luciferase reporter, at 10 µM, stronger effect = higher value;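 further: firefly luciferase from ISG56 promoter only with Renilla not read in this screen; 0% = Sendai virus plus DMSO and 100% = medium plus DMSO without virus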
# [8] = TLR3 IRF3 reporter activation blockers – cell-based, poly I:C stimulus, luciferase, 10K MLSCN set, primary screen (AID 602277;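 active means inhibition of the reporter signal at or above 50%; inactive means inhibition below 50%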); settings: HEK293-TLR3 RL24 IRF3 luciferase reporter, at 10 µM, stronger effect = higher value
# Chain of Voltage-gated potassium channel subunit beta-2 (Rattus norvegicus) (P62483 whole entry, looked up): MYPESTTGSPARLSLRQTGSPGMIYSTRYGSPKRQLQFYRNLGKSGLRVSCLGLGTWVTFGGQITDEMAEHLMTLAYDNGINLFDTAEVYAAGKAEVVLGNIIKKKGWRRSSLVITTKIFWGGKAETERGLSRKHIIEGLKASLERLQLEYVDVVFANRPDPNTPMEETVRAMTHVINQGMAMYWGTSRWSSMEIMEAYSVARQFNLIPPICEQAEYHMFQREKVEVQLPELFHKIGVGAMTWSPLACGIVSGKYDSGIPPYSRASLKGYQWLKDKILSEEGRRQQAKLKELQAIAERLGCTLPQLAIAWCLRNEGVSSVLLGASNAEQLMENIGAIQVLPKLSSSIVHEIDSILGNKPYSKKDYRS
# Chain of Alpha-2C adrenergic receptor (Homo sapiens) (P18825 whole entry, looked up): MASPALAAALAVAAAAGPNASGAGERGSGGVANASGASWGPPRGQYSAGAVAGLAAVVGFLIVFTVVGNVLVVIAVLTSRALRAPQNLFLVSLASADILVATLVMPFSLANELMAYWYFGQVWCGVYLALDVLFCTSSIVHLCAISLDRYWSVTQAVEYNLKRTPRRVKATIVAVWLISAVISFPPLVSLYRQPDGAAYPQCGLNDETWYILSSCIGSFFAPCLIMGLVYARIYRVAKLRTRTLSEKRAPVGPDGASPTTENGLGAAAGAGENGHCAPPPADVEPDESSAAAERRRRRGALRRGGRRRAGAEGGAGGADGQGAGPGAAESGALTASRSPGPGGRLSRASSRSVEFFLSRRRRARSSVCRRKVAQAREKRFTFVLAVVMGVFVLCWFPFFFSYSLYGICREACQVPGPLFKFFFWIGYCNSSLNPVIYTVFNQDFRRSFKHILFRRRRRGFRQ
Compound,cell count [1],inhibition [1],inhibition of aggregation [2],nuclei count [2] [%],inhibition [3],nuclei count [3] [%],fluorescence slope [4],NADPH fluorescence slope [5],slope [6],inhibition [7],inhibition [8]
Cc1cnc(C(=O)Nc2ccc(N3CCN(C(=O)OC(C)(C)C)CC3)cc2)cn1,316,8.7% (inactive),-7.1% (inactive),4.4,-1.6% (inactive),93.1,-0.636 (inactive),-3.5e-05 (inactive),0.00617 (inactive),-2.13% (inactive),6.1% (inactive)
CCC(=O)c1ccc(OCC(O)CN2CCN(S(=O)(=O)N3CCCCC3)CC2)cc1 (configuration not stated),450,1.3% (inactive),-4.1% (inactive),102,-47.7% (inactive),184,-0.592 (inactive),-1.7e-05 (inactive),0.00309 (inactive),14.1% (inactive),9.85% (inactive)
COC(=O)CCC(NC(=O)c1cc(-c2ccc3c(c2)OCCO3)oc1C)C(=O)OC (configuration not stated),320,20% (active),0.3% (inactive),104,13.3% (inactive),104,-0.48 (inactive),-3e-05 (inactive),0.00476 (inactive),-2.55% (inactive),-6.77% (inactive)
CC1CCCC(N2CCN(C(=O)c3ccc(F)cc3)CC2)C1 (configuration not stated),625,-1.3% (inactive),-15.5% (inactive),106,-53.4% (inactive),114,-0.581 (inactive),-4.9e-05 (inactive),0.00721 (inactive),2.84% (inactive),43.9% (inactive)
Cc1c(NS(=O)(=O)c2ccc3c(c2)n(C)c(=O)n3C)c(=O)n(-c2ccccc2)n1C,582,2.7% (inactive),-2% (inactive),99.2,28% (inactive),93,-0.616 (inactive),1.5e-05 (inactive),0.00372 (inactive),15.8% (inactive),13.4% (inactive)
Cc1ccc(S(=O)(=O)Cn2nnnc2CN(Cc2ccco2)Cc2cccs2)cc1,324,-1.6% (inactive),6.8% (inactive),108,-85.1% (inactive),133,-0.594 (inactive),-4.2e-05 (inactive),0.00355 (inactive),7.14% (inactive),6.8% (inactive)
CCOC(=O)c1cc2ccc(OC)c(OC)c2c(=O)s1,452,4.9% (inactive),-3.4% (inactive),102,36.3% (inactive),108,-0.396 (inactive),-2.4e-05 (inactive),0.00363 (inactive),-11.9% (inactive),-12.5% (inactive)
Cc1cc(C(=O)CSc2nc3ccccc3n2CCC#N)c(C)n1Cc1cccs1,440,10.6% (inactive),-70.3% (inactive),102,-412% (inactive),158,-0.32 (inactive),-4.6e-05 (inactive),0.00574 (inactive),20.7% (inactive),-7.47% (inactive)
COc1cccc(C2CC(c3ccccc3)n3ncnc3N2)c1 (configuration not stated),564,4.1% (inactive),-12% (inactive),90.7,17.4% (inactive),82,-0.6 (inactive),-2.8e-05 (inactive),0.00718 (inactive),5.93% (inactive),33.2% (inactive)
COc1ccc(C)cc1NC(=O)c1nc2nc(C)cc(C)n2n1,471,3.8% (inactive),5.2% (inactive),98.1,-23.4% (inactive),124,-0.297 (inactive),1.4e-06 (inactive),0.00674 (inactive),18.5% (inactive),9.03% (inactive)
CC(C)N(Cc1nc(-c2ccccc2)no1)C(=O)CCCN1C(=O)c2ccccc2C1=O,475,-9.3% (inactive),-7.3% (inactive),112,-78.3% (inactive),158,-0.53 (inactive),-8.9e-06 (inactive),0.00616 (inactive),4.76% (inactive),3.27% (inactive)
CC(C)CN(CC(C)C)C(=O)C12CCC(C)(C(=O)C1)C2(C)C (configuration not stated),720,-10.4% (inactive),13.7% (inactive),99.8,-45.3% (inactive),115,-0.452 (inactive),0.000106 (inactive),0.00697 (inactive),-21.4% (inactive),-2.9% (inactive)
c1ccc(CCc2nc(-c3cccnc3)no2)cc1,647,3.1% (inactive),5% (inactive),93,-102% (inactive),132,-0.636 (inactive),1.1e-05 (inactive),0.00345 (inactive),-30.7% (inactive),-90.7% (inactive)
O=C(Nc1cccc(Cl)c1)N1CCN(c2ncccn2)CC1,334,2% (inactive),21% (inactive),94.1,19.1% (inactive),84.8,-0.53 (inactive),4.6e-05 (inactive),0.00446 (inactive),-23.1% (inactive),-47% (inactive)
COc1ccccc1-c1cc(C(=O)Nc2cc(C)nn2-c2ccccc2)no1,478,-9.3% (inactive),-24.6% (inactive),111,4.5% (inactive),109,-0.381 (inactive),-2e-05 (inactive),0.00489 (inactive),-1.99% (inactive),16% (inactive)
N#CC1=C(N)OC2=C(CCC/C2=C/c2ccoc2)C1c1ccoc1 (configuration not stated),413,-5.2% (inactive),-17.9% (inactive),113,-137% (inactive),115,-0.313 (inactive),-5.7e-05 (inactive),0.00619 (inactive),-7.37% (inactive),-9.08% (inactive)
CCn1c(SCC(=O)N2CCN(c3ccc(Cl)cc3)CC2)nc2ccccc2c1=O,324,8.1% (inactive),19.7% (inactive),83.7,-184% (inactive),102,-0.545 (inactive),4e-05 (inactive),0.00578 (inactive),-8.17% (inactive),-12.7% (inactive)
O=C(Nc1ccc2c(c1)OCO2)C(c1ccccc1)N1CCC2(CC1)OCCO2 (configuration not stated),649,2% (inactive),-13.5% (inactive),107,23.5% (inactive),115,-0.51 (inactive),3.6e-05 (inactive),0.00477 (inactive),-14.7% (inactive),1% (inactive)
Cc1cccc2c1N(CC(=O)OC(C)C)C(=O)C2=O,854,0% (inactive),-1.4% (inactive),105,-67.4% (inactive),121,-0.612 (inactive),-6.4e-06 (inactive),0.00621 (inactive),-2.09% (inactive),29% (inactive)
O=C(Nc1ccc(SC(F)F)cc1)c1ccc2nccnc2c1,823,-1.3% (inactive),14.5% (inactive),101,55.1% (active),95,-0.39 (inactive),2e-05 (inactive),0.00714 (inactive),-15% (inactive),-139% (inactive)
CCCCn1nnnc1NCc1cccs1,412,2.9% (inactive),0.4% (inactive),105,-66.2% (inactive),119,-0.52 (inactive),-1.2e-05 (inactive),0.00631 (inactive),4.2% (inactive),-0.68% (inactive)
Cc1ccccc1OCc1nc2ccccc2c(=O)n1/N=C/c1ccco1,373,-13.1% (inactive),4% (inactive),57.5,-47.5% (inactive),85.3,-0.46 (inactive),-4.6e-05 (inactive),0.00374 (inactive),-5.07% (inactive),-33% (inactive)
Cc1onc(-c2ccccc2Cl)c1C(=O)Nc1cnn(Cc2ccccc2)c1,545,1.1% (inactive),-4% (inactive),121,15.1% (inactive),120,-0.545 (inactive),6.7e-06 (inactive),0.00545 (inactive),14.3% (inactive),32.6% (inactive)
COCCN(CCOC)C(=O)c1sc2nc(-c3ccccc3)cn2c1C,752,-10.7% (inactive),-5.6% (inactive),119,-55.5% (inactive),127,-0.39 (inactive),-9.4e-06 (inactive),0.00336 (inactive),9.08% (inactive),7.03% (inactive)
CCCCn1c(SCC(=O)Nc2ccc(OC)cc2)nc2ccc(N3CCOCC3)cc2c1=O,508,-0.6% (inactive),20.8% (inactive),44.4,-3.4% (inactive),103,-0.407 (inactive),6.3e-06 (inactive),0.00425 (inactive),11.2% (inactive),13.1% (inactive)
COC(=O)C1=C(N)Oc2cc(C)n(Cc3ccncc3)c(=O)c2C1c1cccnc1 (configuration not stated),594,-13.5% (inactive),0% (inactive),87.4,10.9% (inactive),104,-0.479 (inactive),-7e-05 (inactive),0.00483 (inactive),12.8% (inactive),14.1% (inactive)
COc1ccccc1N1CCN(S(=O)(=O)CC23CCC(CC2=O)C3(C)C)CC1 (configuration not stated),522,-8.1% (inactive),20.7% (inactive),103,-64.4% (inactive),157,-0.452 (inactive),-3.6e-05 (inactive),0.00394 (inactive),9.34% (inactive),25.6% (inactive)
